Consider 6 compounds from ChEMBL document CHEMBL1961873, “Compounds: GSK PKIS; Assays: Nanosyn kinase panel” (2012).

In assay [1] the target is T1, 3-phosphoinositide-dependent protein kinase 1 (Homo sapiens) (UniProt O15530).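 Also: values are mean inhibition of PDK1.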
T1 sequence (whole entry): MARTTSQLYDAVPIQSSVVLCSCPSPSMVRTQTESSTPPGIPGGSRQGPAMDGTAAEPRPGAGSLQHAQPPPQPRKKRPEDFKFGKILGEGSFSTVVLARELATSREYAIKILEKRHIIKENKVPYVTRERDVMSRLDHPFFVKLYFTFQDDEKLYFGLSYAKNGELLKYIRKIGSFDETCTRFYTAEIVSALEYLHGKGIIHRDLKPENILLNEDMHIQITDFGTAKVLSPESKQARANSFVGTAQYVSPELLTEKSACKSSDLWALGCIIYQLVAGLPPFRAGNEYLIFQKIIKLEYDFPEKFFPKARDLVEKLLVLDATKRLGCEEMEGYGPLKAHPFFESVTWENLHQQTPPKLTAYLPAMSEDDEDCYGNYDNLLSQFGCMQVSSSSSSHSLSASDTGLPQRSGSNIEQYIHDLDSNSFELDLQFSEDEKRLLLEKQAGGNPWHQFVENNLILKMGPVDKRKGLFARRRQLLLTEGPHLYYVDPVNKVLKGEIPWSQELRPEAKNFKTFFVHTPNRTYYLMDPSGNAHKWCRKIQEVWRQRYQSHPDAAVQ
The settings on record: at 0.1 µM.

The target of assay [2] is cAMP-dependent protein kinase catalytic subunit alpha (Homo sapiens) (UniProt P17612). The note with it: at 0.1 µM.
Assay [3] shares this target. The note with it: at 1 µM.
Assay [4] deals with Protein kinase C alpha type (Homo sapiens) (UniProt P17252). The settings on record: at 0.1 µM.
For assay [5] the target is unchanged. The settings on record: at 1 µM.
Assay [6] concerns the target Protein kinase C beta type (Homo sapiens) (UniProt P05771). The note with it: at 0.1 µM.
The target is the same in assay [7]. The settings on record: at 1 µM.
Assay [8] addresses Protein kinase C eta type (Homo sapiens) (UniProt P24723). The settings on record: at 0.1 µM.
Assay [9] has the same target. The note with it: at 1 µM.
In assay [10] the target is Protein kinase C gamma type (Homo sapiens) (UniProt P05129). The settings on record: at 0.1 µM.
The target is the same in assay [11]. The settings on record: at 1 µM.
Assay [12] concerns the target T2, Protein kinase C iota type (Homo sapiens) (UniProt P41743).
T2 sequence (whole entry): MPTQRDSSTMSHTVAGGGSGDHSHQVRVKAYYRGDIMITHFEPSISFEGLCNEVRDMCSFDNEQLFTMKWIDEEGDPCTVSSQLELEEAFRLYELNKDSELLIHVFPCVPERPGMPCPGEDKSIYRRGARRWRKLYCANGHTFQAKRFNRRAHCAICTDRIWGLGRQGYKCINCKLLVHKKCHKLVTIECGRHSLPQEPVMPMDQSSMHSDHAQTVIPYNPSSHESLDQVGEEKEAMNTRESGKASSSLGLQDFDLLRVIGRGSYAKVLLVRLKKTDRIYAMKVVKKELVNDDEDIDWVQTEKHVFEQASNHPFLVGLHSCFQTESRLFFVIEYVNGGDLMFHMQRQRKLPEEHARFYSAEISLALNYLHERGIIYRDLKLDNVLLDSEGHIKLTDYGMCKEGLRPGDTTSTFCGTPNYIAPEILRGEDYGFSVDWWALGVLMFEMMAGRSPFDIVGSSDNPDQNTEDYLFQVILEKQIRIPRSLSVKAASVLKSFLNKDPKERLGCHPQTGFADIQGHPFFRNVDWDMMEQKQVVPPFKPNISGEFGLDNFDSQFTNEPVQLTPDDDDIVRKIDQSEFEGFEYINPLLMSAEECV
The note with it: at 0.1 µM.

Assay [13] concerns the target T2, Protein kinase C iota type (Homo sapiens). The settings on record: at 1 µM.
Assay [14] deals with Protein kinase C theta type (Homo sapiens) (UniProt Q04759). The settings on record: at 0.1 µM.
Protein kinase C theta type (Homo sapiens), sequence (Q04759 whole entry, looked up): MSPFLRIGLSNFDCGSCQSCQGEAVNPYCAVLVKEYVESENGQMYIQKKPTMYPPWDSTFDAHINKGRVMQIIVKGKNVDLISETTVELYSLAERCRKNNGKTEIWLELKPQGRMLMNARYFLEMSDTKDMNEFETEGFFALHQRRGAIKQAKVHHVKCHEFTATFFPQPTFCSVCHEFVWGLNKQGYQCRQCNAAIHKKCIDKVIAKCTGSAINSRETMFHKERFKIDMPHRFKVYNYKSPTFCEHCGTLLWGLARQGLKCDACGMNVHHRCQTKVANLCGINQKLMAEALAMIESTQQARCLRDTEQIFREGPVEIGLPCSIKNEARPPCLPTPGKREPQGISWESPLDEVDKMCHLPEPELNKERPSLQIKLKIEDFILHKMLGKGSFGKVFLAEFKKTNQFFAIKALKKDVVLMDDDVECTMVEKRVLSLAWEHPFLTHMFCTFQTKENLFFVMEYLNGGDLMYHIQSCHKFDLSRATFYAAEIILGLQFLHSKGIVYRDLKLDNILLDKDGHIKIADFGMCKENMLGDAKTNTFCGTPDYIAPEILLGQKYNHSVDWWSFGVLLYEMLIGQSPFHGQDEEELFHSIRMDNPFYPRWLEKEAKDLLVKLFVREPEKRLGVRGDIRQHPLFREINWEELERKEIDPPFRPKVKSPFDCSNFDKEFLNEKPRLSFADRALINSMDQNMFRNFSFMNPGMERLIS
For assay [15] the target is unchanged. The settings on record: at 1 µM.
In assay [16] the target is Protein kinase C beta type (Homo sapiens) (UniProt P05771). The note with it: at 0.1 µM. The source holds these as a separate data set.
Protein kinase C beta type (Homo sapiens), sequence (P05771 2-671 limits assumed): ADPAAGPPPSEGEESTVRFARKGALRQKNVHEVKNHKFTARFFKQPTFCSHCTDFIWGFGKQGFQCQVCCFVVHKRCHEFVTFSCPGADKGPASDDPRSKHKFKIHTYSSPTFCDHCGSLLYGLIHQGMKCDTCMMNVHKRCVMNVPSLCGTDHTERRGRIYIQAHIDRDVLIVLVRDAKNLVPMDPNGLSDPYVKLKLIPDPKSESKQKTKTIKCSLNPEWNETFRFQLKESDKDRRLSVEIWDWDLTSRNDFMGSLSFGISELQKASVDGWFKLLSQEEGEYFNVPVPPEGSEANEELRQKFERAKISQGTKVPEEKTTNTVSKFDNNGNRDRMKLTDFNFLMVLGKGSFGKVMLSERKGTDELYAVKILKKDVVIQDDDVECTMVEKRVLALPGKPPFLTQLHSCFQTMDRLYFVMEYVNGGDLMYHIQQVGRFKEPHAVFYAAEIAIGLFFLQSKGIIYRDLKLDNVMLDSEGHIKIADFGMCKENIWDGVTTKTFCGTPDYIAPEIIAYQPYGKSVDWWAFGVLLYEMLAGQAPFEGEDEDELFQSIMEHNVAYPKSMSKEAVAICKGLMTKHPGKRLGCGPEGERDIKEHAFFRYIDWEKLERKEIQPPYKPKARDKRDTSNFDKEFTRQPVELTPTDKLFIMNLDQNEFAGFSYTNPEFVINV
Assay [17] shares this target. The note with it: at 1 µM. The source holds these as a separate data set.
For assay [18], the target named is T3, Serine/threonine-protein kinase D1 (Homo sapiens) (UniProt Q15139).
T3 sequence (whole entry): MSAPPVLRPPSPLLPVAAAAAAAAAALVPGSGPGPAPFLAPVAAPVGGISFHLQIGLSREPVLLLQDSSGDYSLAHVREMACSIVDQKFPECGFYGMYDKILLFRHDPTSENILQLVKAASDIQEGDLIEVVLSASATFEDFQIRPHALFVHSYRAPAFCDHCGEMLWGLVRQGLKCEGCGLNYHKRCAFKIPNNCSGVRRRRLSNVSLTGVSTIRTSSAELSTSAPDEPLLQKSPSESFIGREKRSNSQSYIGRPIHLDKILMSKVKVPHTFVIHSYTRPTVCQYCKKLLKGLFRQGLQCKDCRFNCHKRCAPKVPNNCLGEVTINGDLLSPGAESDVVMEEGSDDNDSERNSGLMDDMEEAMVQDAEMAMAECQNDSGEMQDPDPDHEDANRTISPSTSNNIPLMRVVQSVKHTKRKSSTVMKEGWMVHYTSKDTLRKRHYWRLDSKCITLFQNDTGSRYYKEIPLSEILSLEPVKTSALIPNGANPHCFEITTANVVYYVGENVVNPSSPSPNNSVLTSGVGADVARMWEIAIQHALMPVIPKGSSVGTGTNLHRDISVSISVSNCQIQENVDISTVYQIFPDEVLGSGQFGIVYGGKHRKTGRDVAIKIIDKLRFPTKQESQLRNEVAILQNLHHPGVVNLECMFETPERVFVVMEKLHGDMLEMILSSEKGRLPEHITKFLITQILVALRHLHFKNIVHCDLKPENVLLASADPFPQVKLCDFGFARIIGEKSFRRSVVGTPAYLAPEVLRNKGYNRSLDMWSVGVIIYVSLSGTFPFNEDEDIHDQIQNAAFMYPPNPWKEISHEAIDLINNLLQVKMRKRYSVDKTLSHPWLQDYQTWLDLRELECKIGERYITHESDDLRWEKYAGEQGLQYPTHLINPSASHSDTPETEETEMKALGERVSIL
The note with it: at 0.1 µM.

In assay [19] the target is T3, Serine/threonine-protein kinase D1 (Homo sapiens). The settings on record: at 1 µM.
Assay [20] concerns the target T4, Serine/threonine-protein kinase D2 (Homo sapiens) (UniProt Q9BZL6).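 Also: reported percent inhibition values are means, part of the GSK PKIS kinase panel screen.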
T4 sequence (whole entry): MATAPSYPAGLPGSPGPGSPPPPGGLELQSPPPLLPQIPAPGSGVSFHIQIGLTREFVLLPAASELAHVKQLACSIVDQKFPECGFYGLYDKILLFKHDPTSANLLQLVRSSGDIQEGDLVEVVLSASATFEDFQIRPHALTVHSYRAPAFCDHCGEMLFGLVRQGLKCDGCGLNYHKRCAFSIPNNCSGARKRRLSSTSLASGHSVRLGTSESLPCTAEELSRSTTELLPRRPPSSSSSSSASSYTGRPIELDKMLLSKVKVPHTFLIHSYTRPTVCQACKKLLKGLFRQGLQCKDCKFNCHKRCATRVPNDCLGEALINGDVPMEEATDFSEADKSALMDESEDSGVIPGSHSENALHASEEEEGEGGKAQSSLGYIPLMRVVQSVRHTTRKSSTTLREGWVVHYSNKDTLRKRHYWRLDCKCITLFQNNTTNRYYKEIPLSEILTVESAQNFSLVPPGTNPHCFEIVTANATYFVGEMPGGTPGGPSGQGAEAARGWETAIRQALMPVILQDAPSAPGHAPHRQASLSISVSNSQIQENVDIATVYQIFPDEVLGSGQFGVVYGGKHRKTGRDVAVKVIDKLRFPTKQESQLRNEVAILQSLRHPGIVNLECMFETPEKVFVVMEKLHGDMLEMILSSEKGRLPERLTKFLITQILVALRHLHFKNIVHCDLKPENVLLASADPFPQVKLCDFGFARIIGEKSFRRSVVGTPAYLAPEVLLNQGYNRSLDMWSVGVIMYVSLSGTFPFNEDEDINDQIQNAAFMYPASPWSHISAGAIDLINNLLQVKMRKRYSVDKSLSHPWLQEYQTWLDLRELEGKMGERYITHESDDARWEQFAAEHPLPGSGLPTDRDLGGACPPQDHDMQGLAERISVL
The settings on record: at 0.1 µM.

Molecules are shown by their SMILES.

In general, inhibition refers to the drop in the measured response relative to a control, in per cent.

Protein kinase C eta type (Homo sapiens), sequence (P24723 whole entry): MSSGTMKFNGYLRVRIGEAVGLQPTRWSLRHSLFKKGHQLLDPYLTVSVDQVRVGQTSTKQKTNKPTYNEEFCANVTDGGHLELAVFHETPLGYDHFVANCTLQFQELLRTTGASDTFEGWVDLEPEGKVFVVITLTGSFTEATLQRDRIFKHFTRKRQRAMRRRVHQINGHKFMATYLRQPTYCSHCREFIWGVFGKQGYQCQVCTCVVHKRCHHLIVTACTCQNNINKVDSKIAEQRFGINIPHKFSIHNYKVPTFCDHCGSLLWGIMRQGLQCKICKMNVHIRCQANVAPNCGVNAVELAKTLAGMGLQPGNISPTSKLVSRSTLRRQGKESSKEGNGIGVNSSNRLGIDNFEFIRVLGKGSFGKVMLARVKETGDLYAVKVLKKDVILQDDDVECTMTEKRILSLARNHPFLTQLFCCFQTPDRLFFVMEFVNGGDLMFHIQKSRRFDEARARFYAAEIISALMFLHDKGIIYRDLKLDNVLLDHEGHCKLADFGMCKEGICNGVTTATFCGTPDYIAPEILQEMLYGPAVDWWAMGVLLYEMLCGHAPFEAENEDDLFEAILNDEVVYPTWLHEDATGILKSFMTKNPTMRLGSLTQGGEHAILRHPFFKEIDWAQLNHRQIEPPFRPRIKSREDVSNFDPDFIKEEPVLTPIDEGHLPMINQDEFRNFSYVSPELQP

With `COC(=O)Nc1nc2cc(Oc3ccc(NC(=O)Nc4cccc(C(=O)O)c4)cc3)ccc2[nH]1`, the inhibition is 2.53% in assay [1]; -3.91% in [2]; 0.18% in assay [3]; -3.01% in assay [4]; -3.65% in assay [5]; 0.02% in assay [6]. Besides, the inhibition in assay [7] is 1.6%; in assay [8], -0.35%; in assay [9] it was 3.15%; in assay [10], 2.38%; in [11], -0.24%; in assay [12], 0.47%. Also, the inhibition in assay [13] is -1.28%; in [14], 0.18%; in assay [15] it was 2.02%; in assay [16] it was -0.5%; in assay [17], 0.44%; in assay [18] it was -1.35%. Also, the results for the inhibition in assay [19] and in assay [20] were -1.96% and -3.05%, respectively.

As to `CCCN1CCC(Oc2cc(Nc3nc(Nc4cccc(F)c4C(N)=O)c4cc[nH]c4n3)c(OC)cc2Cl)CC1`, the inhibition in assay [1] worked out at 1.74%; in [2], 9.14%; in assay [3], 9.18%; in assay [4], 0.7%; in assay [5], 11.2%; in [6], 0.29%. The inhibition in [7] worked out at 1.21%; in assay [8], 2.42%; in assay [9], 1.59%; in [10], 2.93%; in [11], 14.8%; in [12], 1.04%. Moreover, the inhibition in [13] is 1.06%; in [14], 1.35%; in assay [15], 7.05%; in assay [16], 1.2%; in assay [17] it was 4.52%; in assay [18], 0.11%. Also, the inhibition in assay [19] is 7.94%; in [20], -0.33%.

In the case of `[O-][S+]1CCN(Cc2ccc(-c3ccc4ncnc(Nc5ccc(OCc6ccccc6)c(F)c5)c4c3)o2)CC1`, the inhibition in assay [1] was 2.01%; in [2], 0.99%; in assay [3] it was 0.53%; in assay [4], 0.47%; in assay [5], 1.52%; in assay [6], -0.89%. Further, the inhibition was -0.42% in [7]; 0.68% in assay [8]; 0.14% in assay [9]; -0.39% in assay [10]; -0.2% in [11]; 1.01% in assay [12]. For the same compound, the inhibition in [13] was 1.01%; in assay [14], 0.77%; in [15], -0.73%; in assay [16], 0.35%; in assay [17], 0.5%; in [18], 2.32%. The inhibition in [19] is 4.27%; in assay [20], 3.5%.

Turning to `COc1cc(C)c(NC(=O)CN(C)C)cc1Nc1nc(Nc2cccc(F)c2C(N)=O)c2cc[nH]c2n1`, the inhibition was 2.96% in assay [1]; 1.08% in assay [2]; -0.43% in assay [3]; 1.34% in [4]; 5.42% in assay [5]; -0.18% in [6]. In addition, the inhibition in assay [7] is -0.1%; in [8] it was 1.08%; in assay [9] it was 1.46%; in assay [10], 3.92%; in assay [11] it was 8.9%; in [12], -0.31%. The inhibition in assay [13] was 1.29%; in assay [14] it was 0.13%; in assay [15] it was 0.13%; in [16], 0.38%; in assay [17], 0.55%; in assay [18] it was 2.21%. Besides, the inhibition in assay [19] amounted to 18.1%; in assay [20] it was 3.43%.

In the case of `COc1ccc(COc2ccc(Cc3cnc(N)nc3N)cc2OC)cc1`, the inhibition in assay [1] stood at 1.69%; in [2], 4.69%; in assay [3], 1.52%; in assay [4], 1.05%; in assay [5], 1.13%; in [6], 3.26%. In addition, the inhibition was 2.56% in assay [7]; 1.31% in [8]; -0.03% in assay [9]; 2.11% in [10]; 0.23% in assay [11]; 0.94% in assay [12]. The inhibition in assay [13] was 2.56%; in assay [14], 0.95%; in [15], -0.58%; in assay [16], 2%; in assay [17], 1.96%; in [18], 0.61%. The inhibition in assay [19] is 2.03%; in assay [20] it was -0.07%.

For `CCc1cccc(NC(=O)Nc2ccc(Oc3ccc4nc(NC(=O)OC)[nH]c4c3)cc2)c1`, the inhibition in assay [1] stood at 2.37%; in assay [2] it was 2.93%; in assay [3], 0.86%; in [4], 0.7%; in assay [5], 0.72%; in assay [6], 0.28%. The inhibition in assay [7] was 1.12%; in assay [8], 2.69%; in assay [9], 2.14%; in [10], 1.95%; in [11], 2%; in assay [12], 0.46%. Moreover, the inhibition in [13] is -1.58%; in [14], 0.42%; in [15] it was 1.12%; in assay [16], -0.27%; in assay [17] it was -1.17%; in assay [18] it was 1.25%. Further, the results for the inhibition in [19] and in assay [20] were 1.01% and 0.52%, respectively.
